Only some compounds are listed: those with a hit (about 4.2% of all), similar ones and a draw of the others.
RecA splice inh: Mtb RecA intein splicing inhibitors, primary screen, biochemical, fluorescence, HTS. Protein RecA (Mycobacterium tuberculosis (strain ATCC 25618 / H37Rv)), P9WHJ3. cell-free RecA intein splicing. inhibition, % (no concentration beside the values). hit rate 0.75% among 290,000; in the data active = inhibition above about 30%;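 note: 0% = vehicle wells and 100% = reference inhibitor control wells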
GDH-TPI counter-1: GDH-TPI coupling enzyme inhibitors, primary screen, artefact control for M. tuberculosis FBA inhibitor project, biochemical, absorbance, full deck; inhibition, % at 4.8 µM; hit rate 1.2% among 360,000; GDH-TPI coupled enzyme counterscreen, NADH absorbance; in the data active = inhibition above about 30%;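 note: 0% = DMSO wells and 100% = wells lacking the enzyme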
BJeLR lethal: MLPCN primary cell-based screen for lethality selective to Ras in HRASV12 cells; inhibition, % (test concentration not listed); AID 1554, 2009; hit rate 0.17% among 300,000; BJeLR (HRASV12) viability, CellTiter-Glo ATP luminescence, 48 h; in the data active = inhibition above about 50%
PrPC surface inh: inhibitors of human cell surface prion protein PrPC, primary screen, cell-based, TR-FRET; Major prion protein (Homo sapiens), P04156; inhibition, % at 13.8 µM; TR-FRET read-out; hit rate 0.43% among 370,000; in the data active = inhibition above about 24%; note: 0% = median of the test wells and 100% = reference compound wells
FBA Mtb inh: Mtb FBA enzyme inhibitors, primary screen, biochemical, fluorescence, strain H37Rv | Fructose-bisphosphate aldolase (Mycobacterium tuberculosis (strain ATCC 25618 / H37Rv)), … | purified M. tuberculosis FBA, fluorescence read-out | inhibition, % at 1 µM | hit rate 2.3% among 360,000;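 note: 0% = vehicle and 100% = reference inhibitor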
Target sequence (P9WQA3 whole entry, looked up): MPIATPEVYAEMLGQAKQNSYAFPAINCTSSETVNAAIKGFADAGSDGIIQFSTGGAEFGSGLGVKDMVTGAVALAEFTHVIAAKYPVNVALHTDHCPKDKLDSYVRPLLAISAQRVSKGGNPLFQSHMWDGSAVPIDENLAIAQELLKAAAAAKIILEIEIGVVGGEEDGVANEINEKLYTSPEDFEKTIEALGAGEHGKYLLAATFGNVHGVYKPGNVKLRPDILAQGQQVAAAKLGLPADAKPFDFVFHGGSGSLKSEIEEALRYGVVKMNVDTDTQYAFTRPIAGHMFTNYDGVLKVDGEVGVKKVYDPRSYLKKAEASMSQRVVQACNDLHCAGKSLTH
Mtb FBA inh conf: M. tuberculosis aldolase blockers, biochemical, fluorescence, strain H37Rv, confirmation; shares compounds with FBA Mtb inh; purified M. tuberculosis FBA, fluorescence read-out; inhibition, % at 1 µM; hit rate 78% among 5,600; AID 651616, 2012;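 note: 0% = vehicle wells and 100% = reference inhibitor wells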
GDH-TPI counter-2: GDH-TPI coupling enzyme inhibitors, artefact control for M. tuberculosis FBA inhibitor project, biochemical, fluorescence, high throughput. GDH-TPI coupled enzyme counterscreen. hit rate 81% among 5,600. shares compounds with FBA Mtb inh. inhibition, % at 1 µM; in the data active = inhibition above about 10%
Numbers without * were called inactive; i = inactive; / = no result shown; + = active, no number. Cut-off read from the data, not from the text of the source, unless noted: active = inhibition above about 27%; inactive = the rest.

SMILES | RecA splice inh | GDH-TPI counter-1 | BJeLR lethal | PrPC surface inh | FBA Mtb inh | Mtb FBA inh conf | GDH-TPI counter-2
CNC(=S)Nc1ccc(-c2nc3ccc(C)cc3s2)cc1 | -2 | 20 | 3 | 12 | 93* | 45* | 32*
CC(C)(NC(=O)c1cc(Cl)c2ccccc2c1O)C(=O)O | -4 | 15 | 4 | 10 | 56* | 66* | 57*
CC(CCN1CCC(C(O)(c2ccccc2)c2ccccc2)CC1)Oc1ccc(OC(F)(F)F)cc1 (stereo unspecified) | / | / | / | -8 | / | / | /
O=C(Nc1ccc(Cl)cc1Cl)O[C@@H]1CC[C@@]23CCCN2C(=O)CCC[C@H]3C1 | / | / | / | -1 | / | / | /
Cc1ccccc1N(CC(=O)NCC1CCCO1)C(=O)C1(C)CC(=O)N=C2C=CC=CN21 (stereo unspecified) | 1 | -1 | 3 | 0 | 86* | 106* | 79*
CCN1C(=O)[C@H]2[C@@H](c3ccc(-c4ccc(F)cc4)c(OC)c3)N[C@@](C)(C(=O)OC)[C@H]2C1=O | 3 | 16 | -3 | 3 | 15 | / | /
COc1ccc(-c2cc(=O)oc3c(C)c(O)ccc23)cc1 | -5 | 15 | 6 | -14 | 24 | / | /
Cc1c(C)n(Cc2ccc(-c3ccccc3C(=O)O)cc2)c2ccc(C(=O)N[C@@H](C)c3ccc([N+](=O)[O-])cc3)cc12 | / | / | / | -10 | / | / | /
CCOc1ccc(-c2cc(C(=O)OC)nc3c2c(=O)n(C)c(=O)n3C)cc1 | -2 | 9 | 2 | 0 | 33* | 118* | 91*
CC(=O)OC12CCCN(C1)/C(=C/c1cccnc1)C2 (stereo unspecified) | / | / | / | -7 | / | / | /
COc1ccc2cc(C(=O)NCc3ccco3)c(=O)oc2c1 | -4 | 33* | -5 | -3 | 46* | 35* | 26*
COc1ccccc1C1=NC(c2ccccc2)CN1c1ccccc1 (stereo unspecified) | -10 | 2 | -2 | 6 | 102* | 89* | 63*
COc1cc(/C=C2\SC(=O)NC2=O)ccc1Oc1ccc([N+](=O)[O-])cc1[N+](=O)[O-] | 17 | 24 | 0 | -17 | -5 | / | /
Cc1cc(C(=O)Nc2sc3c(c2C#N)CCC3)no1 | 0 | 13 | -3 | -2 | -4 | / | /
CCCOC(=O)C1=C(C)NC2=C(C(=O)CC(C)(C)C2)C1c1cccnc1 (stereo unspecified) | / | 7 | 2 | 3 | 36* | + | +
CCc1ccc(S(=O)(=O)c2n[nH]n3c2nc(=O)c2ccccc23)cc1 | -5 | 4 | 5 | -4 | 25 | / | /
O=C1CCC/C1=C\Nc1ccc(Cl)c([N+](=O)[O-])c1 | 1 | 25 | 2 | 1 | -3 | / | /
Cc1ccnc(NC(=S)N2CC3CN(c4cccc(C(F)(F)F)c4)CC3C2)c1 (stereo unspecified) | / | / | / | 12 | / | / | /
CCCOc1ccc2c3c(c(=O)oc2c1)CCCC3 | 3 | 3 | 3 | -2 | 60* | 97* | 76*
c1ccc(Nc2nc3ccccc3n3cnnc23)cc1 | 4 | 30 | -6 | -7 | 3 | / | /
O=C(O)c1ccc(-c2ccccc2)[nH]c1=O | 0 | 19 | 4 | -8 | 106* | + | +
CCOC(=O)[C@@]12CCCC3=C1N(CCC3)C(=O)[C@H]2CC(=O)N1CCOCC1 | / | / | / | -10 | / | / | /
Cc1cccc(C(C)C)c1NC(=O)COC(=O)COc1ccc2c(C)cc(=O)oc2c1 | 1 | 5 | -10 | 6 | 30* | 8 | 0
CN(Cc1ccccc1)C(=O)OCc1cn(Cc2ccccc2F)nn1 | / | / | / | 5 | / | / | /
Cc1c(OC(C)C(=O)NCc2ccncc2)ccc2c3c(c(=O)oc12)CCC3 (stereo unspecified) | -7 | 12 | 3 | 0 | 73* | 83* | 53*
SMILES | RecA splice inh | GDH-TPI counter-1 | BJeLR lethal | PrPC surface inh | FBA Mtb inh | Mtb FBA inh conf | GDH-TPI counter-2
COc1ccc(OC)c(/C=N/NC(=O)c2[nH]ncc2Br)c1 | / | 21 | -7 | 5 | 39* | + | +
CCOC(=O)/C(C#N)=C1/C=Nc2ccccc2N1 | / | -2 | 8 | -17 | -7 | / | /
COc1cccc(/C=C/C(=O)OCC(=O)c2c(N)n(C)c(=O)n(C)c2=O)c1 | / | 19 | / | -6 | 63* | 86* | 59*
Cc1cccc(NC(=O)CNC(=O)[C@H](CCc2ccccc2)NC(=O)[C@H]2O[C@@H](n3cnc4c(N)ncnc43)[C@H](O)[C@@H]2O)c1C | / | / | / | 5 | / | / | /
Cc1cc(=O)oc2c3c(ccc12)OC/C3=N/N | -2 | 15 | 4 | 6 | 94* | + | +
C#CCN1CC(N(C)CCO)CS1(=O)=O (stereo unspecified) | / | / | / | -1 | / | / | /
O=C(Nc1ccc(Nc2ccccc2)cc1)c1ccc(Cl)cc1 | / | 5 | -1 | 3 | -2 | / | /
O=C(N/N=C/c1ccc2c(c1)OCO2)c1cccc2ccccc12 | -5 | 11 | 1 | 6 | 1 | / | /
COc1ccc(CCNC(=O)c2ccc3c(c2)N(Cc2ccc(F)cc2)CCS3)cc1OC | 13 | 4 | -5 | 14 | 72* | 55* | 33*
CCCc1cn(-c2ccc3c(c2)[C@@]2(CC(=O)N(C)C2c2ccccc2)C(=O)N3CC(C)C)nn1 (stereo partly specified) | / | / | / | -8 | / | / | /
CC(OC(=O)c1ccco1)C(=O)NCc1ccc2c(c1)OCO2 (stereo unspecified) | -1 | -7 | -7 | -4 | 2 | / | /
CN(Cc1cn(Cc2ccccc2)nn1)S(=O)(=O)c1ccccc1Br | / | / | / | 2 | / | / | /
COc1ccc(-c2c(C)oc3c(CN4CCN(CCO)CC4)c(O)ccc3c2=O)cc1OC | -7 | 12 | -2 | 4 | 31* | 64* | 58*
COc1ccc(-c2nc(CCl)cs2)cc1OC | 1 | 6 | -8 | 2 | 72* | 91* | 81*
COc1ccc(-c2cc3ccccc3n2CC(O)CN2CCN(CCO)CC2)cc1 (stereo unspecified) | / | 3 | -1 | -14 | 33* | -7 | -5
Cc1nc2c(c(C)nn2-c2ccccc2)c(C)c1CCC(=O)NCCCOC(C)C | -1 | 3 | 9 | -5 | 41* | 40* | 36*

High-throughput results as filed in PubChem BioAssay.
